# Lamin A splicing: changes lamin A minigene splicing in HeLa cells; HeLa LMNA splicing GFP/RFP minigene ratio, 48 h; Potency, µM (top dose mostly 46.1 µM), for the others: at the highest dose ratio change, negative = inhibition, hits mostly inhibitors; hit rate 0.01% among 200,000; active = well fitted inhibition curve with a large enough effect in the signal ratio, with a control signal flat, not every such curve was filed as active; inconclusive = small, poorly fitted or top-dose-only effect, or effect the other way, or a change in a side signal; the % refers to the signal ratio
#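 Read-out is the ratio of GFP to DsRed2 object intensity, acquired by 488 nm laser-scanning cytometry on HeLa lamin A-EGFP minigene reporter cells. Compound incubation 48 hrs at 37 °C in Opti-MEM with 2% FBS; DMSO 0.5% final.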
# ALDH1A1 block: ALDH1A1 (human) enzyme inhibition. Potency, µM (highest dose often 75.3 µM), for inactives: at the highest dose activity, negative = inhibition, actives largely listed as inhibitors. Purified ALDH1A1, NADH fluorescence, propionaldehyde substrate. AID 1030. hit rate 7.3% among 220,000. P00352;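 also: plate controls were no enzyme wells and a reference inhibitor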
# Target sequence (P00352 whole entry, looked up): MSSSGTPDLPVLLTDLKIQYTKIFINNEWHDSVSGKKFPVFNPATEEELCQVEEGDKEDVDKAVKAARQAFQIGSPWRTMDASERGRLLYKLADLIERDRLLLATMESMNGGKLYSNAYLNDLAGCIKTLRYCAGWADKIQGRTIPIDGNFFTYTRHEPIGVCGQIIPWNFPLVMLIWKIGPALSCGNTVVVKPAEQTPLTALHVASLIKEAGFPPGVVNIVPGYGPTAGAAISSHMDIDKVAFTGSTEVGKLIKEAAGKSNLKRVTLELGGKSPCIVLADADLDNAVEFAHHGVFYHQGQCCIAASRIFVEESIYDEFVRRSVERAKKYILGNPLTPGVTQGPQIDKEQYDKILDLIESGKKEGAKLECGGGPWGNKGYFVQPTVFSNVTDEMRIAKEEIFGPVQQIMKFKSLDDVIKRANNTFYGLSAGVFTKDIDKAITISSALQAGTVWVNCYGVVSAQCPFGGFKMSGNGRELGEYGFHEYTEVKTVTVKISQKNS
# KinaseGlo FLuc: counter-screen: inhibitors of Kinase-Glo firefly luciferase | Potency, µM (series often up to 38.3 µM), for inactives: at the top dose activity change, negative = inhibition, usual class: inhibitors | AID 1379 | hit rate 0.28% among 200,000 | Kinase-Glo luciferase, ATP luminescence, 8 min; active = well fitted curve in the direction sought with a large enough effect; inconclusive = small, poorly fitted or top-dose-only effect, or another doubt; inactive = no such curve, though single readings can be large; an effect the other way counts as inactive or inconclusive; also: nearly all actives have a fitted effect of over 60% in size
#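 Light output from Kinase-Glo luciferase with luciferin and 10 uM ATP in 50 mM imidazole pH 7.2, KCl, MgCl2, Tween 20, BSA; compound pin-delivered, 8-min ambient incubation, then luminescence read.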
# HPGD block: blocks human HPGD enzyme activity; purified HPGD, NADH fluorescence kinetic, PGE2 substrate; Potency, µM, without a hit: at the top dose activity change, negative = inhibition, hits mostly inhibitors; hit rate 4.3% among 150,000; AID 894
# Target sequence (P15428 whole entry, looked up): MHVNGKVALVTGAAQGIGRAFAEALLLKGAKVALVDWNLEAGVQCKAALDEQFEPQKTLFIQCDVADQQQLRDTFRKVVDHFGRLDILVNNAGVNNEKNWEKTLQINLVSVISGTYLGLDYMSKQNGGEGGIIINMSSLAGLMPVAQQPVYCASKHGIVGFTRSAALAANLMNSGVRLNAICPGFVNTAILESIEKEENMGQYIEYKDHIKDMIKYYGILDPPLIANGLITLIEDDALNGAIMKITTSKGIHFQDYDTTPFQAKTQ
#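 NADH formation kinetics: reaction with 30 uM PGE2 and 1 mM NAD+ (final), 20 nM enzyme, Tris-HCl pH 8 with Tween 20, after 15 min compound preincubation at room temperature. Fluorescence change, last versus first of five reads.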
# IMPase Li inh: membrane-permeable IMPase blocker, potentiated with lithium; CHO-M1 cells, IP1 TR-FRET (IP-One), carbachol + lithium; Potency, µM (highest dose often 59.4 µM), inactives show at the top dose activity, negative = IMPase inhibition, actives largely listed as inhibitors; hit rate 0.35% among 210,000; active = well fitted curve in the direction sought with a large enough effect; inconclusive = small, poorly fitted or top-dose-only effect, or another doubt; inactive = no such curve, though single readings can be large; an effect the other way counts as inactive or inconclusive;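 also: IP1 builds up when IMPase is blocked and the TR-FRET signal falls; plate controls were basal vehicle for no effect and high inhibitor control for full effect; nearly all actives have a fitted effect of over 50% in size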
#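 Lithium-sensitised IP1 accumulation assay; M1-expressing CHO cells treated 30 min at 37C with compound. Competitive antibody detection by time-resolved FRET followed a 10 min room-temperature lysis step.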
# * hit, by the source's call; ? = inconclusive; . = no result given; [ ] = dose if it differs, or a comment. In the library only some 9% were active in any assay of this set; here they are far more common. Unless noted, calls follow the shape of the dose curve; as a rule, active = well fitted inhibition curve with a large enough effect (not every such curve was filed as active); inconclusive = small, poorly fitted or top-dose-only effect, or another doubt; inactive = no such curve, though single readings can be large or run the other way. Unless noted, % is scaled to controls: 0 for no effect and ±100 for the full control effect; potency is read from the fitted curve at half-maximal effect.
SMILES,Lamin A splicing,ALDH1A1 block,KinaseGlo FLuc,HPGD block,IMPase Li inh
O=C(NCc1cccnc1)c1cc(Sc2cccc(Cl)c2)nc2ccccc12,?,11.2µM*,-0.4%,-16.3%,6.4%
CN1CCN(C(=O)c2ccc3c(=O)n(-c4ccc(F)cc4)c(=S)[nH]c3c2)CC1,.,-7.5%,2.4%,.,?
COc1ccccc1N1CCN(C(=O)COc2ccc(S(=O)(=O)NC(C)C)cc2)CC1,.,-1.4%,4.7%,.,-0.8%
Cc1cc(C(=O)N2CCN(c3ccccc3)CC2)c2c(C)nn(-c3cccc(F)c3)c2n1,-10.7%[46 µM],.,.,.,.
C#CCSC1=C(C#N)C(c2cccs2)C(C(=O)OCC)=C(C)N1 (stereo not drawn),-6.0%,25.1µM*,1.0%,-23.0%,23.3%[38.3 µM]
COc1ccc(-c2c(-c3ccc(OCC(=O)NN)cc3O)n[nH]c2C(F)(F)F)cc1,-0.2%,12.6µM*,0.8%,-10.8%,-8.3%
COC(=O)c1c(NC(=O)CCNCc2ccco2)sc2c1CCC2,.,23.8µM*,.,.,.
COc1ccc(CNc2oc(COc3ccc(Cl)cc3)nc2C#N)cc1,?,-5.2%,-2.1%,-22.9%,34.1%[38.3 µM]
COC(=O)c1cc(Br)c(=O)n(-c2nccs2)c1,3.1%,?,0.4%,-19.7%,10µM*
Cc1c(N=C2NC(=O)/C(=C/c3ccc(O)cc3)S2)c(=O)n(-c2ccccc2)n1C,-1.5%,0.3%,4.0%,-23.1%,3.1%
COc1ccc(CNC(=O)COC(=O)C2CC3C=CC2C3)cc1 (stereo not drawn),-5.1%,11.2µM*,3.8%,?,-3.5%
CN1CCN(C(=O)c2ccc(N3CCCC3=O)cc2)CC1,0.4%,7.4%,-1.4%,12.6µM*,13.7%[38.3 µM]
CC(=O)/C=C/n1c(=S)oc2ccccc21,?,7.94µM*,-6.1%,-20.7%,3.2%
COC(=O)[C@@]1(Cc2ccccc2)[C@H]2c3cc(C(=O)N4CCCC4)n(Cc4cc(F)cc5c4OCOC5)c3C[C@H]2CN1C(=O)c1ccccc1,.,1.1%,-3.2%,-11.5%,20.0%
COCC(=O)N1CCC[C@@]2(CCN(Cc3nccs3)C2)C1,.,5.3%,-0.4%,-10.4%,3.0%
CC(=O)c1cc(NC(=O)c2cccc(C(F)(F)F)c2)c(=O)oc1/C=C/N(C)C,-2.4%,5.2%,-4.9%,1.9%,-1.0%[38.3 µM]
O=C(O)c1ccc(CSc2nnc(-c3ccco3)o2)cc1,7.5%,?,18.5%,-18.9%,-2.1%[38.3 µM]
Cc1ccc2nc(-c3cccc(N)c3)[nH]c2c1,-3.5%,?,10µM*,?,-11.1%
CC1(C)CC(=O)C=C(NCCO)C1,-1.4%,-0.8%,-2.0%,-4.6%,13.8%[38.3 µM]
Cc1ccc(OCC(=O)N2CCN(c3ccc([N+](=O)[O-])c(N4CCOCC4)c3)CC2)cc1,-0.6%,-15.2%,0.6%,-7.2%,18.0%[38.3 µM]
Cn1c(Cc2ccccc2)nnc1SCC(=O)Nc1ccccc1N1CCOCC1,-5.7%,7.0%,-0.9%,-3.1%,4.8%
Cc1ccc(OCC(=O)NCc2cccs2)cc1,-4.5%,-6.0%,-4.2%,22.4µM*,29.5%[38.3 µM]
COc1nc(Cl)cn(-c2ccc(C)cc2)c1=O,?,?,11.6%,-21.4%,-5.0%
COc1ccc(-c2nc(-c3ccccc3)c(-c3cc([N+](=O)[O-])ccc3C)[nH]2)cc1O,?,-11.6%,3.8%,-9.9%,-2.3%[38.3 µM]
CCOC(=O)c1c(NC(=O)COC(=O)CNC(=O)c2ccco2)sc(C)c1C,?,-15.8%,0.7%,-11.4%,-2.8%
SMILES,Lamin A splicing,ALDH1A1 block,KinaseGlo FLuc,HPGD block,IMPase Li inh
COc1ccc(S(=O)(=O)n2nc(-c3ccc(Cl)cc3)cc2N)cc1OC,-19.5%,89.1µM*,-0.4%,-18.6%,9.6%[38.3 µM]
Cc1nc2ccn(Cc3ccco3)c(=O)c2cc1C(=O)N1CCN(c2ccccc2F)CC1,2.2%[46 µM],.,.,.,.
CCOC(=O)C1=C(c2ccccc2)N=C2SCC(=O)N2C1c1ccc2c(c1)OCO2 (stereo not drawn),14.6%,12.6µM*,0.1%,-17.9%,26.7%[38.3 µM]
O=C(CSc1nc2scc(-c3ccccc3)c2c(=O)[nH]1)N1CCCCC1,.,1.78µM*,-0.7%,.,1.0%
Cc1[nH][nH]c(=O)c1C(c1ccccc1[N+](=O)[O-])C(C#N)C#N (stereo not drawn),1.0%[46 µM],?,-0.3%,.,-2.6%
CN(C)/C=N/c1sc2c(c1C#N)CCC2,4.6%,10µM*,-5.7%,25.1µM*,1.5%[38.3 µM]
CCOC(=O)c1cc(-c2ccco2)nn1-c1ccc(C)cc1,-22.1%[46 µM],14.1µM*,0.7%,.,12.6%
O=C(CSc1ccccn1)c1ccc(F)cc1,10.1%,?,-17.3%,25.1µM*,-10.2%[38.3 µM]
CSc1nncc(/C(C)=N\Nc2cccc(C)c2)n1,9.3%,8.91µM*,-6.7%,-13.4%,-0.1%[38.3 µM]
O=S(=O)(c1cnc(Cl)c(Cl)c1)N1CCCc2ccccc21,-6.5%,3.16µM*,1.6%,-13.0%,4.5%
CCS(=O)(=O)c1ccc2oc(Nc3ccc(C(C)C)cc3)nc2c1,-3.1%,3.98µM*,-2.2%,3.98µM*,13.8%[38.3 µM]
COc1ccc(-c2[nH]ncc2CN(C)C(C)c2cccs2)c(F)c1 (stereo not drawn),.,?,4.5%,.,2.1%
COc1ccc(N2CCN(C(CNC(=O)CC(C)C)c3ccc4c(c3)OCO4)CC2)cc1 (stereo not drawn),1.8%[46 µM],.,.,.,.
Cc1ccc(C)c(/C(O)=C2\C(=O)C(=O)N(CCCn3ccnc3)C2c2ccncc2)c1 (stereo not drawn),7.0%,?,6.7%,28.2µM*,-29.3%[38.3 µM]
Cc1cc(C)nc(NC(=O)CSc2nc3ccccc3s2)n1,-5.6%,-1.5%,5.3%,-12.6%,-7.9%[38.3 µM]
Cc1cc(C)nc(SCNC(=O)c2ccccc2)n1,-2.9%,-7.9%,0.7%,14.1µM*,8.1%
CCOCC(=O)Nc1nc2ccc(S(C)(=O)=O)cc2s1,2.0%,17.8µM*,-11.3%,-26.3%,23.4%[38.3 µM]
COCCCNc1nc(SCc2ccccc2)nc2sc3c(c12)CCC3,9.4%,-10.1%,-1.9%,-12.3%,12.0%[38.3 µM]
CCOC(=O)C1CCCN(CC(=O)NC2=Nc3ccccc3N=C(C)C2c2ccccc2)C1 (stereo not drawn),16.0%,4.47µM*,-1.8%,-5.8%,18.1%[38.3 µM]
Cc1ccc(C)c2[nH]c(=O)c(CCNC(=O)c3ccc(S(=O)(=O)N(C)C)cc3)cc12,-1.4%,22.4µM*,-0.9%,-4.5%,34.2%[38.3 µM]
Cc1ccc(C)c(C(=O)CSc2nnnn2C(C)C)c1,-10.6%,?,0.7%,-15.8%,10.4%
Cc1nonc1OCCNc1ccc([N+](=O)[O-])cc1[N+](=O)[O-],?,-7.6%,0.3%,-14.9%,4.1%

# Bioassay records from PubChem BioAssay.
